A selection: hits, their analogues and other compounds. The true share with any hit is near 3.2%.
Lamin A splicing – qHTS Assay for Modulators of Lamin A Splicing; HeLa LMNA splicing GFP/RFP minigene ratio, 48 h; Potency, µM (series often up to 46.1 µM), hits mostly inhibitors; 200,000 tested, 0.01% active; AID 1487, 2009; active = well fitted inhibition curve with a large enough effect in the signal ratio, with a control signal flat, not every such curve was filed as active; inconclusive = small, poorly fitted or top-dose-only effect, or effect the other way, or a change in a side signal; the % refers to the signal ratio
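Read-out is the ratio of GFP to DsRed2 object intensity, acquired by 488 nm laser-scanning cytometry on HeLa lamin A-EGFP minigene reporter cells. Compound incubation 48 hrs at 37 °C in Opti-MEM with 2% FBS; DMSO 0.5% final.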
JMJD2E inh – qHTS Assay for Inhibitors of Human Jumonji Domain Containing 2E (JMJD2E); Potency, µM (series often up to 57.1 µM), hits mostly inhibitors; 230,000 tested, 1.6% active; JMJD2E catalytic domain, FDH-coupled NADH fluorescence (FDH is formaldehyde dehydrogenase); also: nearly all actives have a fitted effect of over 50% in size
Target sequence (B2RXH2 1-337 limits assumed): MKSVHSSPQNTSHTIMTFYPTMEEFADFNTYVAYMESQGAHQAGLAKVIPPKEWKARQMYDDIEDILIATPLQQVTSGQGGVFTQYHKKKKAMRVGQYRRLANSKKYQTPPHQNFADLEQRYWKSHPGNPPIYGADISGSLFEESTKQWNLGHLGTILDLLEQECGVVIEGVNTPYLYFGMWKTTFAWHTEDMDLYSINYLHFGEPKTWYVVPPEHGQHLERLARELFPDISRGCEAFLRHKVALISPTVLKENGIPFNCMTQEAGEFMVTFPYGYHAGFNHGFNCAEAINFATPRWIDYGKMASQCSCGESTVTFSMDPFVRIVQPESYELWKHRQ
Tau ThT inhib – qHTS for Inhibitors of Tau Fibril Formation, Thioflavin T Binding; recombinant tau K18 P301L, heparin-induced fibrillization, ThT fluorescence; Potency, µM (top dose mostly 57.4 µM), hits mostly inhibitors; 270,000 tested, 2.1% active; also: nearly all actives have a fitted effect of over 55% in size
Target sequence (P10636 561-689 P618L limits assumed): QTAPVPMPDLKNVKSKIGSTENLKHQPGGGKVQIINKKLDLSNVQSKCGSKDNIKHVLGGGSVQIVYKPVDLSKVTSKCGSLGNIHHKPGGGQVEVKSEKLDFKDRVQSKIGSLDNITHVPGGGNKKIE
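Heparin-induced (20 uM) aggregation of recombinant human K18 P301L tau, 15 uM unlabeled with 0.24 uM labeled, pH 7 acetate buffer, 6 hr at 37 C with compound. Fibrils quantified by 30 uM ThT fluorescence after 1 hr ambient incubation.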
Tau fibril FP – qHTS for Inhibitors of Tau Fibril Formation, Fluorescence Polarization. K18 P301L tau heparin fibrillization, Alexa594 FP, 6 h. Potency, µM (highest dose often 57.7 µM), hits mostly inhibitors. 280,000 tested, 0.39% active. AID 1468, 2008; also: nearly all actives have a fitted effect of over 55% in size
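Compound effects on tau fibrillization are measured by Alexa 594 fluorescence polarization (ex 555, em 632 nm). K18 P301L tau is used at 15 uM with 0.24 uM labeled tracer, and 20 uM heparin induces aggregation over 6 hr at 37 C.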
Tau fluor cs – Counterscreen qHTS for Inhibitors of Tau Fibril Formation, Fluorescence Polarization. tau K18 P301L (four-repeat tau fragment) Alexa594 fluorescence, heparin fibrillization. Potency, µM (highest dose often 57.7 µM). 280,000 tested, 0.93% active. AID 1463, 2008; also: nearly all actives have a fitted effect of over 55% in size
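Human K18 P301L tau (15 uM unlabeled plus 0.24 uM Alexa 594-labeled, final) in 100 mM sodium acetate pH 7 was mixed with compound and 20 uM heparin and incubated 6 hr at 37 C.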
CBFb-RUNX1 inh – qHTS Assay for Compounds Blocking the Interaction Between CBF-beta and RUNX1 for the Treatment of Acute Myeloid Leukemia. Runt-related transcription factor 1 (Homo sapiens) + Core-binding factor subunit beta …. AlphaScreen CBFb-His/RUNX1-biotin binding, biochemical. Potency, µM (highest dose often 59.8 µM), actives largely listed as inhibitors. 230,000 tested, under 10 active. AID 1477, 2009
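CBF-beta (His) and RUNX1 (biotin), 30 nM each; 20 min preassociation; + compound, 15 min; + beads 50 ng each (Ni, streptavidin), 90 min; RT; AlphaScreen read.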
Hits are given with their value; 0 = inactive; ? = inconclusive; - = no result given; ! = a repeat was not active; [ ] = dose if it differs, or a comment. Unless noted, calls follow the shape of the dose curve; as a rule, active = well fitted curve in the direction sought with a large enough effect; inconclusive = small, poorly fitted or top-dose-only effect, or another doubt; inactive = no such curve, though single readings can be large; an effect the other way counts as inactive or inconclusive.

SMILES	Lamin A splicing	JMJD2E inh	Tau ThT inhib	Tau fibril FP	Tau fluor cs	CBFb-RUNX1 inh
Cc1ccc(-n2[nH]c(C)c(/C=N/n3c(C)nc4ccccc4c3=O)c2=O)cc1	?	?	25µM	?	0	0
Cc1c(C(=O)Nc2nc3ccccc3[nH]2)oc2ccc(Br)cc12	?	?	?	0	0	0
CC(=O)N1c2ccc(S(=O)(=O)NCCc3cccc(C)c3)cc2CC1C (stereo unspecified)	0	-	0	0	0	-
Cc1ccc(NS(=O)(=O)c2ccc3nc(-c4ccccc4)[nH]c3c2)cc1Cl	-	-	?	10µM	?	-
O=c1oc2ccc(Cl)cc2cc1-c1nc(-c2cccs2)no1	-	-	0	0	0	-
Oc1ccc(NCc2ccccc2OCc2ccccc2F)cc1	0	5.01µM	15.8µM	22.4µM!	7.94µM[quencher]	?
O=C(O)c1cncc(Br)c1	-	0	0	0	0	0
COc1ccc(CCNC(=O)Cn2c(=O)c3cccn3c3ccccc32)cc1OC	?	-	0	14.1µM	?	-
CCN1c2ccccc2N(C)C1(C)c1ccccc1 (stereo unspecified)	?	?	4.47µM	15.8µM	?	0
CN1CCN(c2ccc(NC(=O)c3cccc(OCc4ccccc4)c3)cc2)CC1	0	0	?	?	14µM[quencher]	0
COC(=O)c1c(NC(=O)COC(=O)c2ccc(NC(=O)CC#N)cc2)sc2c1CCCCC2	-	5µM	0	0	0	0
Cn1c(=O)oc2cc(S(=O)(=O)NC(Cc3ccccc3)C(=O)Nc3ccc(F)c(Cl)c3)ccc21 (stereo unspecified)	-	-	0	?	0	-
CCCCOc1cccc(C(=O)N(Cc2cccs2)c2ccc(OC)cc2)c1	?	-	0	0	0	-
CCNc1ccc2noc3c2c1C(=O)c1ccccc1-3	?	0	7.9µM	28µM	?	-
COc1ccccc1-c1nnc2n1N=C(c1c(OC)cccc1OC)CS2	-	-	-	-	-	0
O=Nc1c(-c2cccc([N+](=O)[O-])c2)nc2ncccn12	-	?	4µM	6.3µM	0	0
CC(=O)N[C@@H](CC(C)C)C(=O)N[C@@H](CCCNC(=N)N)C(=O)N[C@@H](Cc1cnc[nH]1)C(=O)N[C@@H](Cc1ccc(O)cc1)C(=O)N[C@@H](CC(C)C)C(=O)N[C@@H](CC(N)=O)C(=O)N[C@@H](CC(C)C)C(=O)N[C@@H](CC(C)C)C(=O)N[C@H](C(=O)N[C@@H](CCCNC(=N)N)C(=O)N[C@@H](CCC(N)=O)C(=O)N[C@@H](CCCNC(=N)N)C(=O)N[C@@H](Cc1ccc(O)cc1)C(N)=O)[C@@H](C)O	-	-	-	-	-	0
O=C(Nc1ccc(F)cc1)C1=CC(=O)N2CCN=C2S1	0	0	18µM	?	0	0
CCOC(=O)c1c(NC(=O)Cc2coc3cc(C)cc(C)c23)sc2c1CCC2	-	-	?	0	0	-
Cc1cc2c(n1-c1ccc(C(=O)NCCc3ccc(Cl)cc3)cc1)CCCC2	0	-	?	?	0	-
O=C1/C(=C/c2ccc(O)c([N+](=O)[O-])c2)SC(=S)N1Cc1ccccc1	-	0	7.08µM	0	?	0
COc1cc(/C=N/N=C2/C(=O)Nc3ccccc32)ccc1O	0	0	11µM	0	?	0
COc1cc(-c2noc(-c3ccc(N4CCN(C)CC4)c([N+](=O)[O-])c3)n2)cc(OC)c1OC	-	-	0	0	0	-
COc1cccc(C(=O)Nc2cc(-c3ccccc3)nn2-c2ccccc2)c1	0	-	0	0	0	-
Cc1cccc(N=N/C(=C\O)C(=O)c2cccs2)c1	?	0	28µM	0	0	?
SMILES	Lamin A splicing	JMJD2E inh	Tau ThT inhib	Tau fibril FP	Tau fluor cs	CBFb-RUNX1 inh
O=C(O)CC/C(=C\c1ccc(N2CCCC2)c([N+](=O)[O-])c1)c1nc2ccccc2s1	0	0	4.5µM	0	0	?
COc1cccc(OCCNc2cc(N3CCOCC3)ccc2[N+](=O)[O-])c1	?	0	11.2µM	0	?	?
CCOC(=O)C1=C(CN2CCC(C)CC2)NC(=O)NC1c1ccc(F)cc1 (stereo unspecified)	?	-	0	0	0	-
CN1CCN(c2ccc(NC(=O)c3sc4ccccc4c3Cl)cc2)CC1	0[9.22 µM]	?	5µM	0	?	0
CCc1cccc(NS(=O)(=O)c2ccc3c(c2)N(CC(=O)OC)C(=O)CS3)c1	-	-	0	0	0	-
S=C(NCc1ccccc1)N1CCc2ccccc2C1	-	0	0	?	?	0
O=C(O)c1ccc(/C=N/NC(=S)NCCN2CCOCC2)cc1	-	0	0	0	0	0
CCN(CC)c1ccc(/C=N/NC(=O)c2cnccn2)cc1	-	0	14.1µM	0	0	0
COc1cccc([C@@H]2Oc3ccc(OC)cc3C[C@H]2OC(=O)N[C@H]2CCCc3ccccc32)c1	-	0	0	0	0	0
CN(C)c1ccc(CN(CC2CCCO2)C(=O)c2ccc(Br)cc2)cc1 (stereo unspecified)	-	-	0	0	0	-
O=c1cc(-c2c(F)c(F)c(F)c(F)c2F)oc2ccccc12	?	0	0	0	0	0
Nc1nc(Nc2cccc(Cl)c2)nc(NCc2ccco2)c1[N+](=O)[O-]	-	0	?	28µM	?	0
Cc1ccc(-n2nc(C)c3c2OC(N)=C(C#N)C3c2ccc(F)cc2)cc1 (stereo unspecified)	0	0	0	0	0	0
COc1ccc(NC2=C(NCCO)C(=O)c3ccccc3C2=O)cc1	?	?	12.6µM	?	?	0
O=c1c(N2CCN(c3ccccc3)CC2)csc2ccc(Cl)cc12	?	-	13µM	0	?	-
Cc1ccc(CNC(=O)CCCCn2c(=O)c3ccccc3n(Cc3ccc(C)cc3)c2=O)cc1	-	-	0	0	0	-
O=S(=O)(NCCc1ccccc1)c1ccccc1Br	-	-	-	-	-	0
O=C(NCc1cccc(F)c1)C1CCCN(C(=O)N2CCOc3ccccc32)C1 (stereo unspecified)	?	-	0	?	?	-
Cc1cc(C)c(S(=O)(=O)N2CCN(Cc3nc4ccc(C)cc4o3)CC2)c(C)c1	?	-	0	0	0	-
Cc1ccc(CNC(=O)CSc2n[nH]c(-c3ccc(F)cc3)n2)cc1	0	-	0	0	0	-
COc1ccccc1/C=C/c1nc(C#N)c(NCCc2ccccc2)o1	-	-	?	?	3.5µM[quencher]	-
CCN(CC)c1ccc(NC(=O)/C=C\c2ccccc2Cl)cc1	0	0	4µM	0	8.9µM[quencher]	0
CCN1C(=O)[C@@H]2[C@H]3C(=CC[C@H]2C1=O)C(=O)[C@H]1OC1[C@H]3O (stereo partly specified)	-	-	4µM	?	0[11.6 µM]	0[13.1 µM]
COc1cc(O)ccc1C1CC(=O)Nc2c1c(=O)nc(SCc1ccccc1C)n2C (stereo unspecified)	0	-	0	0	0	-
O=C1C(Cl)=C(Nc2ccc(O)cc2)C(=O)c2ccccc21	-	0	2µM	3.5µM	2µM[quencher]	0
CCOc1cc(/C=C2/SC(=S)NC2=O)ccc1OC(=O)c1ccco1	0	0	13µM	?	0	0
COc1ccc(CNC(=O)CCn2nc(C)c3c(C)n(-c4ccccc4)nc3c2=O)c(OC)c1	-	-	0	0	0	-
Oc1c(Br)cc(Br)cc1/C=N/NC(=S)N[C@H]1CC2C=CC1C2 (stereo partly specified)	?	8.9µM	?	?	?	0

Compound activity (PubChem BioAssay)
